According to PubChem BioAssay AID652010 (The Scripps Research Institute Molecular Screening Center, 2013):
About 4,100 (1.1%) of roughly 370,000 compounds were called active. The sample as a whole holds a higher share of actives than the screen did. Unmarked numbers belong to inactive results.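 The calls were made as follows: active = inhibition above the mean over all tested compounds plus 3 SD (cut at about 3.6% in these data); inactive = the rest.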

Assay: relief of DAX-1 repression of SF-1 activity – cell-based, luminescence, SF-1 (NR5A1), full-length DAX-1, primary screen (AID 652010);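 also: 0% = DAX-1 cells with DMSO and 100% = cells lacking DAX-1 with DMSO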
Details: HEK293T StAR-luciferase reporter, SF-1/DAX-1 repression relief; at 6.8 µM; active compounds read high
For `Cc1ccc(CSc2nnc(SCC(=O)NN=Cc3cc(Br)ccc3F)s2)cc1`, the inhibition was -0.52%. Work on `CCOc1cc(C(=O)Nc2ccc(S(=O)(=O)Nc3cnc4ccccc4n3)cc2)cc(OCC)c1OCC` yielded an inhibition of -0.22%. Work on `O=C(CSc1nc2ccccc2n1Cc1ccccc1Cl)N/N=C\c1c[nH]c2ccccc12` yielded an inhibition of -0.91%. With `Cc1nc2cc(NC(=O)Nc3cccc(F)c3)ccc2n1C` the inhibition was 5.18% (active). Compound `Nc1ncnc2c1ncn2C1OC(CO)CC1O` (stereo unspecified) has an inhibition of -1.04%. `CC(=O)c1ccc(S(=O)(=O)NCC2CCN(C(=O)C(=O)c3cccs3)CC2)cc1` gave an inhibition of -0.63%. With `O=C(Oc1cccc(NC2=NS(=O)(=O)c3ccccc32)c1)c1ccncc1` the inhibition was 0.31%. `CN1C(=O)c2cc(NS(C)(=O)=O)ccc2OC[C@@H]2O[C@@H](CC(=O)NCc3ccc(-c4ccccc4)cc3)CC[C@H]21` gave an inhibition of -0.35%. Compound `COc1ccc(-c2onc(C)c2-c2ccc3c(c2)OCCO3)c(O)c1` has an inhibition of -0.75%. Compound `CC(C)(C)C1CCC(=NNC(=O)c2ccc(Br)o2)CC1` (stereo unspecified) has an inhibition of 2.87%. `Cc1ccc(N/N=C2\COC(C)(C)CC2=O)cc1` gave an inhibition of -0.09%. In the case of `O=C(NCCOc1ccccc1)c1ccccc1F`, the inhibition is reported as 6.99% (active). With `O=[N+]([O-])c1ccc2oc(-c3cccc(O)c3)nc2c1` the inhibition was 5.24% (active). With `CCCCOCCCNC(=O)C[C@H]1C[C@@]2(C(=O)OC)C(=C[C@H](COCc3ccccc3)O[C@@H]2C)N(Cc2cccc3ccccc23)C1=O` the inhibition was -0.91%. `CCOC(=O)[C@]12CCCC3=C1N(CCC3)C(=O)[C@@H](CC(=O)NCC13CC4CC(CC(C4)C1)C3)C2` gave an inhibition of -1.84%. For `N/C(=N\OC(=O)Cc1ccc([N+](=O)[O-])cc1)c1ccccn1`, the inhibition was 0.83%. For `CCNC(=O)c1sccc1-n1cccc1`, the inhibition was -0.31%. `CCOC(=O)c1cc2c(nc1NC(=S)Nc1ccccc1)CC(C)(CC)OC2` (stereo unspecified) showed an inhibition of -0.51%. `CC(=O)c1ccc(NC(=O)c2cc(-c3cccs3)on2)cc1` gave an inhibition of 0.84%. For `Cc1ccc(N/C=C/C(=O)c2ccccc2)cc1C`, the inhibition was 5.15% (active). With `CCn1c(SCC(=O)NCC2CCCO2)nc2ccccc21` (stereo unspecified) the inhibition was 0.35%. `O=C(CSc1nnc(COc2ccccc2)n1Cc1ccco1)c1ccc2ccccc2c1` showed an inhibition of -1.45%. For `COc1ccc(NC(=O)CSCc2ccc([N+](=O)[O-])cc2)cc1OC`, the inhibition was 0.2%. Work on `COc1cccc(NS(=O)(=O)c2ccc(-c3coc(C)n3)cc2)c1` yielded an inhibition of -0.43%. In the case of `COc1ccc(N2CC(C(=O)NCCN3C(=O)S/C(=C\c4cccnc4)C3=O)CC2=O)c(OC)c1` (stereo unspecified), the inhibition is reported as 4.36% (active). In the case of `Cc1ccc2nc(-c3ccccc3)c(CC3CCCCC3)n2c1`, the inhibition is reported as 3.67% (active). Compound `COC(=O)[C@]12C[C@H](CC(=O)NCc3cccs3)C(=O)N(CCc3ccc(OC)c(OC)c3)C1=C[C@H](C(C)C)O[C@@H]2C1CC1` has an inhibition of 0.43%. For `Nc1[nH]c(/C=C2/CCCCC2n2[nH]c(=O)n(-c3ccccc3)c2=O)c(Cc2ccccc2)[n+]1Cc1ccccc1` (stereo unspecified), the inhibition was -0.55%. For `CN1C(=O)/C(=C/C=C2\SCCN2C)OC1=S`, the inhibition was 3.87% (active). With `CCC(C)[C@@H](C(=O)OC)N(CCc1cn(Cc2ccccc2)nn1)S(=O)(=O)c1ccccc1Br` (stereo partly specified) the inhibition was -0.61%. For `O=C(Nc1ccc2oc(-c3ccccc3F)nc2c1)c1ccco1`, the inhibition was 4.4% (active). With `COC(=O)c1ccccc1Oc1c(F)c(F)nc(N2CCOCC2)c1F` the inhibition was 0.02%. With `O=C(Nc1ccc2ccccc2c1[N+](=O)[O-])c1ccccc1` the inhibition was 5% (active). `C[C@@H]1ON(C)[C@H]2C[C@H]3c4[nH]c5cccc(-c6ccc7c(c6)OCO7)c5c4CCN3C[C@@H]12` gave an inhibition of 0.45%. `COC(=O)c1cc2c(c3c4ccccc4n(S(=O)(=O)c4cccc(C)c4)c13)C(=O)N(Cc1ccccc1)C2` showed an inhibition of -1.85%. In the case of `COc1ccc(-c2cn3ccc(C)cc3n2)cc1`, the inhibition is reported as 5.29% (active). `COC1=C[C@H](C(=O)NCCNC(C)=O)[C@H](C)[C@@H](c2ccccc2)CC1=O` gave an inhibition of 0.48%. `CC(c1c[nH]c2ccccc12)c1c(-c2ccccc2)n(C)c2ccccc12` (stereo unspecified) showed an inhibition of -0.37%. With `C=CCn1c(SCC(=O)Nc2ccc(NC(C)=O)cc2)nc2sc(C)c(C)c2c1=O` the inhibition was 4.82% (active). Work on `CC(=O)Nc1ccc(OC[C@@H](O)CN2CCC(C(O)(c3ccccc3)c3ccccc3)CC2)cc1` yielded an inhibition of 0.02%. `O=C1Nc2ccccc2C1=NN=Cc1ccco1` gave an inhibition of -1.23%. `COc1ccc(NS(=O)(=O)c2ccc(C)c(C(=O)NCC(c3cccs3)N3CCOCC3)c2)cc1` (stereo unspecified) showed an inhibition of 1.82%. `CC(=O)C1(C(=O)Nc2nccs2)CC(c2ccccc2C(F)(F)F)=NO1` (stereo unspecified) gave an inhibition of -0.45%. Compound `NS(=O)(=O)c1cc(C(=O)NCCOc2ccccc2)c(Cl)cc1Cl` has an inhibition of 0.12%. Compound `COC(=O)Cc1nnn2c1[C@H](C)[C@H](c1ccccc1Br)OCC2` has an inhibition of -0.78%. In the case of `CCOC(=O)c1c(C)[nH]c(C2=NNC(=NC(C)COC)SC2)c1C` (stereo unspecified), the inhibition is reported as 4.39% (active). `Cc1cc(C)nc(NC(=O)/C=C/c2ccc(Cl)cc2)n1` showed an inhibition of 0.12%. In the case of `Cc1ccc(OCc2nnc(SC/C=C/c3ccccc3)n2Cc2ccco2)cc1`, the inhibition is reported as -0.46%. Compound `C[C@@H]1COc2cccc(N3CCCC3)c2S(=O)(=O)N1C` has an inhibition of 0.84%. `O=C(O)Cn1c(Cc2ccccc2)nc2ccccc21` gave an inhibition of 0.13%. `Cc1ccc(S(=O)(=O)NCCC(=O)NCc2ccc(Cl)cc2)cc1C` showed an inhibition of 0.12%. For `O=c1[nH]c(-c2ccccc2)cn1C1CCN(Cc2ccc(-c3nc4ccc(F)cc4nc3-c3ccccc3)cc2)CC1`, the inhibition was -0.54%. Compound `CCc1ccccc1NC(=O)CSc1nnc(-c2cccs2)o1` has an inhibition of -1.18%. `Cc1ccc(CN2CCCCC(NC(=O)C3CCCCC3)C2=O)cc1` (stereo unspecified) showed an inhibition of -1.69%. Compound `COc1cccc(NC(=O)CCc2nnc3ccc(N4CCC(C)CC4)nn23)c1` has an inhibition of -0.5%. In the case of `O=C(Nc1ccn(Cc2ccccc2)n1)c1n[nH]c([N+](=O)[O-])c1Cl`, the inhibition is reported as 5.27% (active). Work on `COc1ccc(C(=O)NC2CCN(C(=O)Nc3ccc(F)cc3)CC2)cc1` yielded an inhibition of -0.44%. In the case of `CN1CCN(CCNC(=O)Nc2ccccc2[N+](=O)[O-])CC1`, the inhibition is reported as -0.08%. `Cn1cc([N+](=O)[O-])c(C(=O)Nc2ccc3c(c2)OCCO3)n1` gave an inhibition of 0.33%. `CCCc1cc(=O)[nH]c2nnc(SCC(=O)Nc3nnc(SCC)s3)n12` showed an inhibition of 2.35%. `CSc1ccc(CNC(=O)C2(C)CCCN2C)cc1` (stereo unspecified) showed an inhibition of -0.07%.
